Screens: PubChem, National Center for Advancing Translational Sciences (NCATS)
In the library only some 18% were active in any assay of this set; here they are far more common.
GCN5L2 inh: blocks human GCN5L2 histone acetyltransferase. Q92830. GCN5L2 HAT assay, ThioGlo1 CoA-SH fluorescence. 0.21% of 390,000 active. Potency, µM (titrated, usually from 58.9 µM), usual class: inhibitors
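Preincubate 20nM GCN5L2 with compound 15 min, RT → add 50uM ThioGlo1 + 75uM H3(1-25) + 70uM acetyl-CoA → read fluorescence 0 and 20 min. Primary qHTS; fluorescent artifacts likely.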
DT40 TDP1 CPT: DT40-hTDP1 cell growth loss with CPT. chicken DT40 Tdp1-/-;hTDP1 cells + 20 nM CPT, ATP luminescence, 48 h. Potency, µM (highest dose often 46.2 µM), actives largely listed as inhibitors. 12% of 420,000 active. AID 686979; further: nearly all actives have a fitted effect of over 55% in size
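Chicken DT40 Tdp1-/- cells stably complemented with human TDP1 were seeded at 400 cells/well in medium containing 20 nM camptothecin, exposed to pin-transferred compounds, and grown at 37 °C for at least 48 hr. Viability was read as ATP luminescence.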
TDP1 block: TDP1 (human) enzyme inhibition. Q9NUW8. Potency, µM (doses to about 130 µM), usual class: inhibitors. 0.28% of 350,000 active. recombinant TDP1, AlphaScreen DNA substrate cleavage; further: nearly all actives have a fitted effect of over 40% in size
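Compounds were preincubated with Tdp1 (1 nM final) for 15 min at room temperature before substrate (15 nM final) started a 5 min reaction; beads (10 ug/ml final) were then added for 10 min before AlphaScreen detection.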
VDR inh: inhibitors of human vitamin D receptor. P11473. Potency, µM, hits mostly inhibitors. 0.93% of 400,000 active. VDR-SRC2-3 peptide fluorescence polarization, 2 h
Target sequence (P11473 whole entry, looked up): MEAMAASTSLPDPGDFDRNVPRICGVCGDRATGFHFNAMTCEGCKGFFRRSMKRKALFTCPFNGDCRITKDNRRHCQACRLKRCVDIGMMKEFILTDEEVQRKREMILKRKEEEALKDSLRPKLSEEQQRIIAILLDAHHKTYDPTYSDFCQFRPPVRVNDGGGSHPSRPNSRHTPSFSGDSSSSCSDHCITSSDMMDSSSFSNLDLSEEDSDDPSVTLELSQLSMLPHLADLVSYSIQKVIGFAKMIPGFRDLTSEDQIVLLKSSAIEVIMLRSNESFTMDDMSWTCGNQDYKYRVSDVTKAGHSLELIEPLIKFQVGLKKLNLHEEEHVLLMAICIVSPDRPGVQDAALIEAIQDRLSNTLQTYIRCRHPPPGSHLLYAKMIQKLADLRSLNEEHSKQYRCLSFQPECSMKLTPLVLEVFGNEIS
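Compounds are added to VDR with labelled SRC2-3 coactivator peptide and held 2 h at room temperature. Inhibition of the VDR–peptide interaction is then read as a change in fluorescence polarization.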
TDP1 cell noCPT: qHTS for Inhibitors of human tyrosyl-DNA phosphodiesterase 1 (TDP1): qHTS in cells in absence of CPT. AID 686978, 2013. Potency, µM (titrated, usually from 46.2 µM), actives largely listed as inhibitors. 15% of 420,000 active. DT40 Tdp1-/- hTDP1 cells, no CPT, ATP luminescence, 48 h; further: nearly all actives have a fitted effect of over 55% in size
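No-CPT arm: Tdp1-/-;hTDP1 DT40 cells (400/well) plus compounds, incubated ≥48 hr at 37 °C. Readout CellTiter-Glo luminescence.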
PLK1 PBD block: blocks phosphopeptide binding to human PLK1 polo-box domain; P53350; Plk1 PBD binding of FITC phosphopeptide, fluorescence polarization; Potency, µM, hits mostly inhibitors; 2.8% of 360,000 active; AID 720504; further: series mostly up to about 57 µM; nearly all actives have a fitted effect of over 65% in size
A number is an active result; ! = repeats disagree; [ ] = remark or other dose. The call rests on the fitted dose curve; in most records, active means well fitted curve in the direction sought with a large enough effect; inconclusive means small, poorly fitted or top-dose-only effect, or another doubt; inactive means no such curve, though single readings can be large; an effect the other way counts as inactive or inconclusive.

COc1cc(Cl)cc(C(c2c(C(=O)O)[nH]c3ccccc23)c2c(C(=O)O)[nH]c3ccccc23)c1O was read as GCN5L2 inh inactive, DT40 TDP1 CPT inactive, VDR inh inconclusive, TDP1 cell noCPT inactive and PLK1 PBD block 24µM.
COc1cccc(CNC(=O)[C@@H]2CCCN2C(=O)[C@H]2CCCCN2S(=O)(=O)c2ccc(OC)c(C)c2)c1 was read as DT40 TDP1 CPT inconclusive, TDP1 cell noCPT 20.6µM and PLK1 PBD block inactive.
Screening CC(C(=O)N1CCCC1)N1CCN(c2ccccc2O)CC1 (stereo not given) returned GCN5L2 inh inactive, DT40 TDP1 CPT inactive, TDP1 block inactive, VDR inh inactive, TDP1 cell noCPT inactive and PLK1 PBD block inactive.
For O=C(/C=C/c1ccc(-c2ccccc2)o1)c1ccccc1 the results were GCN5L2 inh inactive, DT40 TDP1 CPT inconclusive, TDP1 block inactive, VDR inh inactive, TDP1 cell noCPT inconclusive and PLK1 PBD block inactive.
Screening Cc1ccc(CSc2nc3c(c(=O)[nH]2)C(c2cccc(F)c2F)CC(=O)N3)cc1 (stereo not given) returned GCN5L2 inh inactive, DT40 TDP1 CPT 14.6µM, TDP1 block inactive, VDR inh inactive and TDP1 cell noCPT inconclusive.
`COc1cc(NC(=O)C2CCCCC2)c(OC)cc1NC(=O)CN1CCCCC1` gave GCN5L2 inh inactive, DT40 TDP1 CPT inconclusive, TDP1 block inactive, VDR inh inactive, TDP1 cell noCPT 16.4µM and PLK1 PBD block inactive.
Screening COc1ccc(-n2nnnc2-c2cccc(OC)c2)cc1 returned GCN5L2 inh inactive, DT40 TDP1 CPT 0.82µM, TDP1 block inactive, VDR inh inactive, TDP1 cell noCPT 0.58µM and PLK1 PBD block inactive.
Screening c1cncc(-c2nc(-c3ccco3)cs2)c1 returned GCN5L2 inh inactive, DT40 TDP1 CPT inconclusive, TDP1 block inactive, VDR inh inactive, TDP1 cell noCPT inconclusive and PLK1 PBD block inactive.
Clc1ccccc1CSC1=NCCN1 was read as GCN5L2 inh inactive, DT40 TDP1 CPT inactive, TDP1 block inactive, VDR inh inactive, TDP1 cell noCPT inactive and PLK1 PBD block inactive.
Screening COc1cc(C(=O)N2CCN(c3cccc(C(F)(F)F)c3)CC2)ccc1OCC(=O)N1CCOCC1 returned DT40 TDP1 CPT 23µM, VDR inh inactive, TDP1 cell noCPT 21µM and PLK1 PBD block inactive.
`Cc1c2cnn(-c3ccccc3)c(=O)c2c(C)n1CC(=O)NCc1ccccc1` gave GCN5L2 inh inactive, DT40 TDP1 CPT inconclusive, TDP1 block inactive, VDR inh inactive and TDP1 cell noCPT inactive.
`COc1ccccc1NC(=O)CSc1nc(-c2cccc(Cl)c2)nc2c1Cc1c(CO)cnc(C)c1O2` gave GCN5L2 inh inactive, DT40 TDP1 CPT inactive, TDP1 block inactive, VDR inh inactive and TDP1 cell noCPT inactive.
`CCOc1ccc(CNC(=O)CCCn2c(=O)c3cccn3c3ccccc32)cc1` gave GCN5L2 inh inactive, DT40 TDP1 CPT inconclusive, TDP1 block inactive, VDR inh inactive and TDP1 cell noCPT inconclusive.
CC1=CC(C)(C)N(C(=O)c2ccccc2)c2ccc(C)cc21 was read as GCN5L2 inh inactive, DT40 TDP1 CPT 15µM, TDP1 block inactive, VDR inh inactive, TDP1 cell noCPT 23µM and PLK1 PBD block inactive.
`CCOc1ccccc1CNC(=O)C1CCN(S(=O)(=O)c2cccc3nonc23)CC1` gave GCN5L2 inh inactive, DT40 TDP1 CPT inactive, TDP1 block inactive, VDR inh inactive and TDP1 cell noCPT inactive.
NS(=O)(=O)c1ccc(NC(=S)NCc2cccs2)cc1 was read as GCN5L2 inh inactive, DT40 TDP1 CPT inactive, TDP1 block inactive, VDR inh inactive, TDP1 cell noCPT inactive and PLK1 PBD block 24µM.
`Cc1cn2c(=O)cc(COC(=O)COc3ccc(C)c(C)c3)nc2s1` gave GCN5L2 inh inactive, DT40 TDP1 CPT inactive, TDP1 block inactive, VDR inh inactive and TDP1 cell noCPT inactive.
Screening CC1(C)CC(=O)N(c2cc(Cl)cc(Cl)c2)C(=O)C1 returned GCN5L2 inh inactive, DT40 TDP1 CPT inactive, VDR inh inactive, TDP1 cell noCPT inactive and PLK1 PBD block inactive.
`COc1cc(OC)c(OC)cc1CN1CCOc2ccc(CN3C[C@@H](C)O[C@@H](C)C3)cc2C1` gave DT40 TDP1 CPT inactive[9.04 µM] and TDP1 cell noCPT inconclusive.
COc1ccccc1CN1COc2ccc3c(oc(=O)c4ccccc43)c2C1 was read as GCN5L2 inh inactive, DT40 TDP1 CPT inconclusive, TDP1 block inactive, VDR inh inactive and TDP1 cell noCPT 23.1µM.
For Cc1cc(C)nc(NS(=O)(=O)c2ccc(NC(=O)CCC(=O)O)cc2)n1 the results were DT40 TDP1 CPT inactive, VDR inh inactive, TDP1 cell noCPT inactive and PLK1 PBD block inactive.
For CCc1ccc(CN(C)Cc2nc(-c3cccc(Cl)c3)no2)nc1 the results were GCN5L2 inh inactive, DT40 TDP1 CPT inactive, TDP1 block inactive, VDR inh inactive, TDP1 cell noCPT inconclusive and PLK1 PBD block inactive.
O=C(NCc1ccc(F)cc1)C1CCCN(c2ncnc3onc(-c4ccc(F)cc4)c23)C1 (stereo not given) was read as GCN5L2 inh inactive, DT40 TDP1 CPT 21µM, TDP1 block inactive, VDR inh inactive and TDP1 cell noCPT 16µM.
Nc1ccn([C@@H]2O[C@H](CO)[C@@H](O)C2O)c(=O)n1 (stereo not given in full) was read as GCN5L2 inh inactive, DT40 TDP1 CPT 0.0366µM, TDP1 block inactive, VDR inh inactive, TDP1 cell noCPT 0.0411µM and PLK1 PBD block inactive.
COc1c(Cl)cc(Cl)cc1C(=O)Nc1ccc(CN2CCCCC2)cc1 was read as GCN5L2 inh inactive, DT40 TDP1 CPT inconclusive, TDP1 block inactive, VDR inh inactive, TDP1 cell noCPT 16.4µM and PLK1 PBD block inactive.
Oc1ccc2ccccc2c1/C=N/Nc1ccccc1 was read as GCN5L2 inh inactive, DT40 TDP1 CPT inactive, TDP1 block inactive, VDR inh inactive, TDP1 cell noCPT inactive and PLK1 PBD block inconclusive.
For CCCCCCCCCCCCCCCCCCCCCCCCCCCCCC the results were GCN5L2 inh inactive, TDP1 block inactive and VDR inh inactive.
`CCC1CCCCN1S(=O)(=O)c1ccc(NC(=O)c2nc(SC)ncc2Cl)cc1` (stereo not given) gave GCN5L2 inh inactive, DT40 TDP1 CPT 20.6µM, TDP1 block inactive, VDR inh inactive and TDP1 cell noCPT 23.1µM.
For COCCn1c(SCC(=O)NC2CCCC2)nnc1C(C)C the results were GCN5L2 inh inactive, DT40 TDP1 CPT inactive, TDP1 block inactive, VDR inh inactive, TDP1 cell noCPT inactive and PLK1 PBD block inactive.
`N#CC1CCCc2c1[nH]c1ccc([N+](=O)[O-])cc21` (stereo not given) gave GCN5L2 inh inactive, DT40 TDP1 CPT inconclusive, TDP1 block inactive, VDR inh inactive, TDP1 cell noCPT inactive and PLK1 PBD block inactive.
